Results from PubChem BioAssay (NCATS).
For some assays here: Potency and affinity values are given separately. The source made the active and inactive calls. Entries that show only a call come without a potency. Calls come from the whole dose curve.

conditions: Ebola virus entry assay, green fluorescence channel

Compound | outcome
CCc1nc(N)nc(N)c1-c1ccc(Cl)cc1 | inactive
Clc1ccc(C(c2ccccc2Cl)C(Cl)Cl)cc1 (stereo not given) | inactive
Nc1cccc2c1CN(C1CCC(=O)NC1=O)C2=O (stereo not given) | inactive
C=C[C@H]1CN2CC[C@H]1C[C@@H]2[C@@H](O)c1ccnc2ccc(OC)cc12 | inactive
Nc1nc(N)c2nc(-c3ccccc3)c(N)nc2n1 | inactive
CC[C@H](C)C(=O)O[C@H]1C[C@@H](C)C=C2C=C[C@H](C)[C@H](CC[C@@H]3C[C@@H](O)CC(=O)O3)[C@H]21 | inactive
CC(COc1ccccc1)N(CCCl)Cc1ccccc1 (stereo not given) | inactive
Cc1nccn1CC1CCc2c(c3ccccc3n2C)C1=O (stereo not given) | inactive
CNC1(C)C2CCC(C2)C1(C)C (stereo not given) | inactive
NNc1nncc2ccccc12 | inactive
CNC(=O)c1cc(Oc2ccc(NC(=O)Nc3ccc(Cl)c(C(F)(F)F)c3)cc2)ccn1 | inactive
Cc1ccc(C)c(OCCCC(C)(C)C(=O)O)c1 | inactive
CCC(C)(C)C(=O)O[C@H]1C[C@@H](C)C=C2C=C[C@H](C)[C@H](CC[C@@H]3C[C@@H](O)CC(=O)O3)[C@H]21 | inactive
Cc1ccc(S(=O)(=O)NC(=O)NN2CC3CCCC3C2)cc1 (stereo not given) | inactive
CCCN1C[C@H](CSC)C[C@@H]2c3cccc4[nH]cc(c34)C[C@H]21 | inactive
CN1CCC[C@@H]1Cc1c[nH]c2ccc(CCS(=O)(=O)c3ccccc3)cc12 | inactive
O=C1[C@H](CC[C@H](O)c2ccc(F)cc2)[C@@H](c2ccc(O)cc2)N1c1ccc(F)cc1 | inactive
COc1c(C)c2c(c(O)c1C/C=C(\C)CCC(=O)O)C(=O)OC2 | inactive
C=C(CC)C(=O)c1ccc(OCC(=O)O)c(Cl)c1Cl | inactive
CN(C)CC[C@@H](c1ccc(Br)cc1)c1ccccn1 | inactive

Compound | outcome
CCOC(=O)C1(c2ccccc2)CCN(CCC(C#N)(c2ccccc2)c2ccccc2)CC1 | inactive
Oc1ccc(C2CNCCc3c2cc(O)c(O)c3Cl)cc1 (stereo not given) | inactive
CC1(C)S[C@@H]2[C@H](NC(=O)Cc3ccccc3)C(=O)N2[C@H]1C(=O)O (tested in a mixture with another compound) | inactive
COc1cc2nc(N3CCN(C(=O)C4CCCO4)CC3)nc(N)c2cc1OC (stereo not given) | inactive
CC(=O)[C@]1(O)Cc2c(O)c3c(c(O)c2[C@@H](O[C@H]2C[C@H](N)[C@H](O)[C@H](C)O2)C1)C(=O)c1ccccc1C3=O | inactive
C#C[C@]1(O)CC[C@H]2[C@@H]3CCC4=Cc5oncc5C[C@]4(C)[C@H]3CC[C@@]21C | inactive
C=C(c1ccc(C(=O)O)cc1)c1cc2c(cc1C)C(C)(C)CCC2(C)C | inactive
C[C@](N)(Cc1ccc(O)c(O)c1)C(=O)O | inactive
C#Cc1cccc(Nc2ncnc3cc(OCCOC)c(OCCOC)cc23)c1 | inactive
CCn1cc(C(=O)O)c(=O)c2cc(F)c(N3CCNCC3)cc21 | inactive
CCC1=C[C@@H]2CN(C1)Cc1c([nH]c3ccccc13)[C@@](C(=O)OC)(c1cc3c(cc1OC)N(C)[C@H]1[C@@](O)(C(=O)OC)[C@H](OC(C)=O)[C@]4(CC)C=CCN5CC[C@]31[C@@H]54)C2 | inactive
Nc1ccc(O)c(C(=O)O)c1 | inactive
CN(C/C=C/C#CC(C)(C)C)Cc1cccc2ccccc12 | inactive
O=C1Nc2ccc(Cl)cc2[C@@](C#CC2CC2)(C(F)(F)F)O1 | inactive
COc1c(C)c2c(c(O)c1C/C=C(\C)CCC(=O)OCCN1CCOCC1)C(=O)OC2 | inactive
Cc1cn([C@H]2C[C@H](N=[N+]=[N-])[C@@H](CO)O2)c(=O)[nH]c1=O | inactive
C[C@H]1O[C@H](O[C@H]2[C@H](O)[C@@H](O)[C@@H](O[C@H]3[C@H](O)[C@@H](O)[C@H](O)O[C@@H]3CO)O[C@@H]2CO)[C@H](O)[C@@H](O)[C@@H]1N[C@H]1C=C(CO)[C@@H](O)[C@H](O)[C@H]1O | inactive
NC1[C@H]2CN(c3nc4c(cc3F)c(=O)c(C(=O)O)cn4-c3ccc(F)cc3F)C[C@@H]12 (stereo not given in full) | inactive
CCC(C)n1ncn(-c2ccc(N3CCN(c4ccc(OC[C@H]5CO[C@](Cn6cncn6)(c6ccc(Cl)cc6Cl)O5)cc4)CC3)cc2)c1=O (stereo not given in full) | inactive
CCOC(=O)C1=C(C)NC(C)=C(C(=O)OC)C1c1cccc(Cl)c1Cl (stereo not given) | inactive

conditions: Ebola virus entry assay, ratio channel readout

Compound | outcome | AC50
CCc1nc(N)nc(N)c1-c1ccc(Cl)cc1 | inactive | 
Clc1ccc(C(c2ccccc2Cl)C(Cl)Cl)cc1 (stereo not given) | inactive | 
Nc1cccc2c1CN(C1CCC(=O)NC1=O)C2=O (stereo not given) | inactive | 
C=C[C@H]1CN2CC[C@H]1C[C@@H]2[C@@H](O)c1ccnc2ccc(OC)cc12 | inactive | 
Nc1nc(N)c2nc(-c3ccccc3)c(N)nc2n1 | inactive | 
CC[C@H](C)C(=O)O[C@H]1C[C@@H](C)C=C2C=C[C@H](C)[C@H](CC[C@@H]3C[C@@H](O)CC(=O)O3)[C@H]21 | inactive | 
CC(COc1ccccc1)N(CCCl)Cc1ccccc1 (stereo not given) | inactive | 
Cc1nccn1CC1CCc2c(c3ccccc3n2C)C1=O (stereo not given) | inactive | 
CNC1(C)C2CCC(C2)C1(C)C (stereo not given) | inactive | 
NNc1nncc2ccccc12 | inactive | 
CNC(=O)c1cc(Oc2ccc(NC(=O)Nc3ccc(Cl)c(C(F)(F)F)c3)cc2)ccn1 | inactive | 
Cc1ccc(C)c(OCCCC(C)(C)C(=O)O)c1 | inactive | 
CCC(C)(C)C(=O)O[C@H]1C[C@@H](C)C=C2C=C[C@H](C)[C@H](CC[C@@H]3C[C@@H](O)CC(=O)O3)[C@H]21 | inactive | 
Cc1ccc(S(=O)(=O)NC(=O)NN2CC3CCCC3C2)cc1 (stereo not given) | inactive | 
CCCN1C[C@H](CSC)C[C@@H]2c3cccc4[nH]cc(c34)C[C@H]21 | inactive | 
CN1CCC[C@@H]1Cc1c[nH]c2ccc(CCS(=O)(=O)c3ccccc3)cc12 | inactive | 
O=C1[C@H](CC[C@H](O)c2ccc(F)cc2)[C@@H](c2ccc(O)cc2)N1c1ccc(F)cc1 | inactive | 
COc1c(C)c2c(c(O)c1C/C=C(\C)CCC(=O)O)C(=O)OC2 | inactive | 
C=C(CC)C(=O)c1ccc(OCC(=O)O)c(Cl)c1Cl | inactive | 
CN(C)CC[C@@H](c1ccc(Br)cc1)c1ccccn1 | inactive | 

Compound | outcome | AC50
CCOC(=O)C1(c2ccccc2)CCN(CCC(C#N)(c2ccccc2)c2ccccc2)CC1 | inactive | 
Oc1ccc(C2CNCCc3c2cc(O)c(O)c3Cl)cc1 (stereo not given) | inactive | 
CC1(C)S[C@@H]2[C@H](NC(=O)Cc3ccccc3)C(=O)N2[C@H]1C(=O)O (tested in a mixture with another compound) | inactive | 
COc1cc2nc(N3CCN(C(=O)C4CCCO4)CC3)nc(N)c2cc1OC (stereo not given) | inactive | 
CC(=O)[C@]1(O)Cc2c(O)c3c(c(O)c2[C@@H](O[C@H]2C[C@H](N)[C@H](O)[C@H](C)O2)C1)C(=O)c1ccccc1C3=O | inactive | 
C#C[C@]1(O)CC[C@H]2[C@@H]3CCC4=Cc5oncc5C[C@]4(C)[C@H]3CC[C@@]21C | inactive | 
C=C(c1ccc(C(=O)O)cc1)c1cc2c(cc1C)C(C)(C)CCC2(C)C | inactive | 
C[C@](N)(Cc1ccc(O)c(O)c1)C(=O)O | inactive | 
C#Cc1cccc(Nc2ncnc3cc(OCCOC)c(OCCOC)cc23)c1 | inactive | 
CCn1cc(C(=O)O)c(=O)c2cc(F)c(N3CCNCC3)cc21 | inactive | 
CCC1=C[C@@H]2CN(C1)Cc1c([nH]c3ccccc13)[C@@](C(=O)OC)(c1cc3c(cc1OC)N(C)[C@H]1[C@@](O)(C(=O)OC)[C@H](OC(C)=O)[C@]4(CC)C=CCN5CC[C@]31[C@@H]54)C2 | inactive | 
Nc1ccc(O)c(C(=O)O)c1 | inactive | 
CN(C/C=C/C#CC(C)(C)C)Cc1cccc2ccccc12 | inactive | 
O=C1Nc2ccc(Cl)cc2[C@@](C#CC2CC2)(C(F)(F)F)O1 | inactive | 
COc1c(C)c2c(c(O)c1C/C=C(\C)CCC(=O)OCCN1CCOCC1)C(=O)OC2 | inactive | 
Cc1cn([C@H]2C[C@H](N=[N+]=[N-])[C@@H](CO)O2)c(=O)[nH]c1=O | inactive | 
C[C@H]1O[C@H](O[C@H]2[C@H](O)[C@@H](O)[C@@H](O[C@H]3[C@H](O)[C@@H](O)[C@H](O)O[C@@H]3CO)O[C@@H]2CO)[C@H](O)[C@@H](O)[C@@H]1N[C@H]1C=C(CO)[C@@H](O)[C@H](O)[C@H]1O | inactive | 
NC1[C@H]2CN(c3nc4c(cc3F)c(=O)c(C(=O)O)cn4-c3ccc(F)cc3F)C[C@@H]12 (stereo not given in full) | inactive | 
CCC(C)n1ncn(-c2ccc(N3CCN(c4ccc(OC[C@H]5CO[C@](Cn6cncn6)(c6ccc(Cl)cc6Cl)O5)cc4)CC3)cc2)c1=O (stereo not given in full) |  | 2 µM (active)
CCOC(=O)C1=C(C)NC(C)=C(C(=O)OC)C1c1cccc(Cl)c1Cl (stereo not given) | inactive | 
